Experimental data reported in PubChem BioAssay AID720517 (National Center for Advancing Translational Sciences (NCATS), 2013).
Inconclusive results are not listed. Where a call stands in place of a potency, no number is given. Active and inactive are the calls of the source. Calls follow the shape of the dose curve; as a rule, active = well fitted activation curve with a large enough effect; inconclusive = small, poorly fitted or top-dose-only effect; inactive = flat fitted curve, though single readings scatter.

Assay: qHTS for Inhibitors of Cell Surface uPA Generation: FP59 Counterscreen for Cherry-picked Compounds
Details: FP59 anthrax toxin cytotoxicity counterscreen, cells; series mostly up to 115 µM
In the case of `[N-]=[N+]=NC1C[C@H](n2ccc(=O)[nH]c2=O)O[C@@H]1CO` (stereo not given in full), the Potency is reported as “inactive”.
With `COCc1cc(C)nc2sc(C(=O)Nc3nccs3)c(N)c12` the Potency was “inactive”.
For `O=C(CSc1ccc([N+](=O)[O-])cn1)Nc1nccs1`, the Potency was “inactive”.
In the case of `COc1ccc(CCNC(=O)Cn2cccc2C(=O)c2ccccc2)c(OC)c1`, the Potency is reported as “inactive”.
With `CN(Cc1ccc(C(C)(C)C)cc1)C(=O)Cc1ccc(S(=O)(=O)N2CCOCC2)s1` the Potency was “inactive”.
For `O=C(NC1CC1)C1CCCN(C(=O)NC2CCCCC2)C1` (stereo not given), the Potency was “inactive”.
For `O=C(CSc1nnnn1-c1cccc(F)c1)Nc1nc2ccccc2s1`, the Potency was “inactive”.
For `COCc1c(C(=O)Nc2nc(C)cs2)oc2ccccc12`, the Potency was “inactive”.
For `CCN(CC)S(=O)(=O)c1ccc(C(=O)Nc2cccc(C)c2)cc1`, the Potency was “inactive”.
In the case of `CN(C(=O)c1ccccc1C(=O)OCC(=O)NCc1ccccc1)C1CCCCC1`, the Potency is reported as “inactive”.
In the case of `O=C(C[C@@H]1C/C=C\C[C@H](Cc2ccc(F)cc2)C(=O)OC[C@H]2CCCN2C1=O)N[C@H](CO)Cc1ccccc1`, the Potency is reported as “inactive”.
With `CCN(CC)S(=O)(=O)c1ccc(NC(=S)Nc2ccc(F)cc2)cc1` the Potency was “inactive”.
In the case of `COc1ccc(C(=O)OCC(=O)N(C)C2CCS(=O)(=O)C2)cc1S(=O)(=O)N(C)Cc1ccccc1` (stereo not given), the Potency is reported as “inactive”.
With `CN(CC(=O)NCCCn1ccnc1)S(=O)(=O)c1ccc(Cl)cc1` the Potency was “inactive”.
With `O=S(=O)(/N=C(/c1ccccc1)N1CCOCC1)c1ccc(F)cc1F` the Potency was “inactive”.
With `COc1cc2oc(=O)ccc2cc1[C@H](O)[C@@H](O)C(C)(C)O` the Potency was “inactive”.
With `CSCC[C@H](NC(=O)[C@H](Cc1ccccc1)n1c(=O)[nH]c2ccccc2c1=O)C(=O)N1CCC[C@@H]1C(=O)O` the Potency was “inactive”.
For `C/C(=N\NC(=O)c1ccccc1)c1c(C)[nH]n(-c2ccccc2)c1=O`, the Potency was “inactive”.
For `O=S(=O)(NCCc1ccccc1F)c1cccc(S(=O)(=O)N2CCOCC2)c1`, the Potency was “inactive”.
In the case of `CC(C)N1CCc2c(sc(NC(=O)Cc3ccccc3)c2C(N)=O)C1`, the Potency is reported as “inactive”.
In the case of `CC1(NC(=O)CSc2nnc(-c3c[nH]c4ccccc34)n2C2CC2)CCS(=O)(=O)C1` (stereo not given), the Potency is reported as “inactive”.
In the case of `Cn1cnc([N+](=O)[O-])c1Sc1ccc(Br)cc1`, the Potency is reported as “inactive”.
With `COc1ccc(CNCCC2(C(C)C)CCOC(C)(C)C2)cc1` (stereo not given) the Potency was “inactive”.
For `COC(=O)C(CCSC)NC(=O)Cn1ncc2c(=O)oc3ccccc3c21` (stereo not given), the Potency was “inactive”.
With `CN(CCO)c1ccc(C(C(=O)c2ccccc2)c2ccc(N(C)CCO)cc2)cc1` the Potency was “inactive”.
In the case of `Cc1ccc(N2C(=O)CC(N3CCN/C3=C3\CC/C(=C\c4ccccc4)C3=O)C2=O)cc1` (stereo not given), the Potency is reported as “inactive”.
With `CCS(=O)(=O)N1CCC(C(=O)NCc2ccc(OC)cc2OC)CC1` the Potency was “inactive”.
With `C[C@@H](CSc1ccccc1)CN1CC[C@H](O)CCC1=O` the Potency was “inactive”.
For `CC(O)[C@H]1CNC(=O)C(=O)N1CCc1cccc(F)c1` (stereo not given in full), the Potency was “inactive”.
In the case of `Cc1cccc(CNc2ccc(C(CC(N)=O)NC(=O)c3cccc(Br)c3)cc2[N+](=O)[O-])c1` (stereo not given), the Potency is reported as “inactive”.
In the case of `CCn1c(=O)cc(C(=O)OC)sc1=Nc1ccc(F)c(F)c1`, the Potency is reported as “inactive”.
In the case of `CSc1nc(N)nc2c1ncn2CC(=O)NCC1CCCO1` (stereo not given), the Potency is reported as “inactive”.
With `Cc1cc(C)n2nc(CNS(=O)(=O)c3ccc(F)c(C)c3)nc2n1` the Potency was “inactive”.
For `Cc1ccc(S(=O)(=O)N2CCC(C)CC2)cc1`, the Potency was “inactive”.
With `CCOc1ccc(/C=N/NC(=S)Nc2c(C)cccc2C)cc1` the Potency was “inactive”.
For `O=C(NCCN1CCOCC1)c1ccc2c(c1)N(Cc1ccc(Cl)cc1)CCS2`, the Potency was “inactive”.
For `C#CCOCCOCCOCCNc1nc(N2CCOCC2)nc(N2CCN(C(=O)[C@H](CCC(=O)O)n3cc([C@@H](N)CCCCN)nn3)CC2)n1`, the Potency was “inactive”.
With `CC1(C)CC2(CC(c3ccccc3)Oc3cc(O)ccc32)NC(=S)N1` (stereo not given) the Potency was “inactive”.
For `O=C(NCCCn1ccnc1)C(=O)NCC(c1cccnc1)N1CCN(c2ccc(F)cc2)CC1` (stereo not given), the Potency was “inactive”.
With `Cc1cnc(C(=O)OCC(=O)Nc2ccc3c(c2)OCCO3)cn1` the Potency was “inactive”.
